Measurements: PubChem BioAssay AID463173 (ICCB-Longwood Screening Facility, Harvard Medical School, 2010)
Out of some 52,000 compounds screened, about 4,300 (8.3%) were called active. Cut-off read from the data, not from the text of the source: active = survival mostly below about 52% (no sharp cut-off); inactive = mostly above about 56%. The list comes from a sample in which actives are over-represented; it also holds similar structures and randomly drawn compounds.

What follows are compounds tested on DeltatarO mutant (assay: S. aureus survival, RN4220 and DeltatarO strains – OD600, teichoic acid synthesis inhibitors, primary screen (AID 463173)). Details: S. aureus RN4220 wild type/DeltatarO growth, OD600, 18 h, hits give low values, screened at 18.75 µg/mL (by protocol).
For `Cc1ccc(CNC(=O)CN2C(=O)CSc3c2c(C)nn3-c2ccccc2)cc1`, the survival was 89% (inactive).
With `CC(C)C(=O)Nc1nnc(SCc2cc(=O)n3ccccc3n2)s1` the survival was 86% (inactive).
In the case of `CCOc1cccc2cc(-c3nc4sc(C(=O)Nc5ccc(C)cc5)c(C)c4c(=O)[nH]3)c(=O)oc12`, the survival is reported as 51% (inactive).
For `COc1ccc(NC(=O)c2cc3c(s2)-c2c(C)cccc2OC3)c(OC)c1`, the survival was 51% (active).
With `NC(=O)C1CCN(C(=O)C2CCN(S(=O)(=O)c3ccc(-n4cnnn4)cc3)CC2)CC1` the survival was 97% (inactive).
`O=C(O)CCC(=O)Nc1ccc2c(c1)oc1ccccc12` was tested, and the survival was 86% (inactive).
`Cc1ccc(OCC(=O)Nc2nc(-c3ccc(Br)cc3)ns2)cc1` was tested, and the survival was 72% (inactive).
With `Cc1ccccc1NS(=O)(=O)c1ccc2[nH]cc(C(=O)NC3CCCCC3)c(=O)c2c1` the survival was 85% (inactive).
With `O=C(CCC1N=C2c3ccccc3N=C(SCc3cccc(Cl)c3)N2C1=O)NCCc1ccccc1` (stereo not drawn) the survival was 63% (inactive).
With `O=C(Nc1nnc(S(=O)(=O)N2CCCCCC2)s1)c1cccc(Br)c1` the survival was 9% (active).
For `CC(CNC(=O)c1ccc(Cn2c(SCc3ccccc3)nc3cccnc32)cc1)c1ccccc1` (stereo not drawn), the survival was 69% (inactive).
In the case of `Cc1ccc(CCNC(=O)C(C)n2nc(C)c3c(C)n(-c4ccc(C)cc4)nc3c2=O)cc1` (stereo not drawn), the survival is reported as 86% (inactive).
`Cc1ccc(Cn2c(=O)n(CCc3ccccc3)c(=O)c3c(C)c(C)sc32)cc1` was tested, and the survival was 24% (inactive).
`CCOC(=O)CN1C(=O)c2cccnc2Oc2ccccc21` was tested, and the survival was 87% (inactive).
In the case of `COc1ccc(CNC(=O)C(C(C)C)N2Cc3ccccc3C2=O)cc1` (stereo not drawn), the survival is reported as -5% (active).
For `Fc1ccc(-c2cn3cc(Cc4ccc(Cl)cc4)sc3n2)cc1`, the survival was 55% (inactive).
With `COc1ccc(-c2noc(-c3nnn(-c4ccc(C(C)C)cc4)c3C)n2)cc1OC` the survival was 67% (inactive).
With `CCCCNc1nc(Oc2ccc(OCC)nn2)nc(N2CCOCC2)n1` the survival was 77% (inactive).
In the case of `CC1CCCN(c2nc(-c3ccccc3O)nc3ccccc23)C1` (stereo not drawn), the survival is reported as -6% (active).
With `CCc1ccc2occ(CC(=O)Nc3ccc(OC)c(Cl)c3)c2c1` the survival was 88% (inactive).
With `COc1cccc(CNC(=O)CN2C(=O)COc3ccc(S(=O)(=O)Nc4ccccc4)cc32)c1` the survival was 77% (inactive).
For `CCOC(=O)c1ccccc1NC(=O)Cn1ccn2nc(-c3ccc(OCC)cc3)cc2c1=O`, the survival was 115% (inactive).
`CCC(CC)C(=O)Nc1nnc(S(=O)(=O)N2c3ccccc3CC2C)s1` (stereo not drawn) was tested, and the survival was 61% (inactive).
`Cc1ccc(Cl)cc1N1CCN(C(=O)C2CCN(Cc3nc(-c4cccc(Cl)c4)oc3C)CC2)CC1` was tested, and the survival was -8% (active).
With `COCC(=O)NC1CCN(Cc2nnnn2Cc2ccc3c(c2)OCO3)CC1` the survival was 87% (inactive).
`CCCN(CCC)C(=O)CSc1c2c(nc3ccc(Cl)cc13)CCCC2` was tested, and the survival was 38% (active).
In the case of `Cc1ccc(S(=O)(=O)c2nc(-c3ccco3)oc2SCC(C)C)cc1`, the survival is reported as 48% (active).
With `Cc1ccc(Cn2c(CN3CCN(c4cccc(Cl)c4)CC3)nc3c2c(=O)n(C)c(=O)n3C)cc1` the survival was 107% (inactive).
`CCCNC(=O)c1ccc2c(c1)sc1nc(-c3ccc(C)cc3)cn12` was tested, and the survival was 89% (inactive).
`CN1CCN(Cc2nc(N)nc(Nc3ccccc3)n2)CC1` was tested, and the survival was 70% (inactive).
`CC(=O)NCCc1nc2ccccc2n1CCCCOc1ccc(Cl)cc1` was tested, and the survival was 61% (inactive).
`O=C(c1ccccc1)N1CCc2cc(CNS(=O)(=O)c3ccccc3Cl)ccc21` was tested, and the survival was 78% (inactive).
For `O=C(Nc1c(C(=O)N2CCN(c3ccccc3F)CC2)oc2ccccc12)c1ccccc1F`, the survival was 75% (inactive).
In the case of `Cc1ccc2nc(-c3ccncc3)c(Nc3ccc(C(C)C)cc3)n2c1`, the survival is reported as 75% (inactive).
`CCOC(=O)c1c(S(=O)(=O)N2CCCC(C(=O)Nc3ccc(OCC)cc3)C2)c(C)n(C)c1C` (stereo not drawn) was tested, and the survival was 99% (inactive).
With `COc1ccccc1C(=O)Nc1nnc(SCc2cc(=O)c3cc(Cl)ccc3[nH]2)s1` the survival was 62% (inactive).
With `O=c1c(=O)n(-c2ccccc2)ccn1Cc1c(F)cccc1Cl` the survival was 44% (active).
With `CCOC(=O)c1ccc2ncc(C(=O)OCC)c(NCCc3ccc(OC)c(OC)c3)c2c1` the survival was 53% (inactive).
With `COc1cc(NC(=O)CC2C(=O)N(c3cccc(C)c3)C(=O)N2Cc2cccs2)cc(OC)c1` (stereo not drawn) the survival was 66% (inactive).
For `CCN1CCN(Cc2nc3cc(NC(=O)c4ccccc4[N+](=O)[O-])ccc3n2CC)CC1`, the survival was 78% (inactive).
With `COc1ccc(C(=O)c2cn(Cc3ccc(F)cc3)c3c(F)cc(F)cc3c2=O)cc1` the survival was 103% (inactive).
`Cc1ccccc1CNC(=O)c1ccc(Cn2c(SCc3cccc(F)c3)nc3cccnc32)cc1` was tested, and the survival was 89% (inactive).
With `COCCN1C(=O)c2oc3ccc(C)cc3c(=O)c2C12C(=O)N(C)c1ccccc12` (stereo not drawn) the survival was 45% (active).
For `CCOc1ccc2cc(-c3nnc(Nc4ccc(C)cc4)s3)c(=O)oc2c1`, the survival was 80% (inactive).
In the case of `COc1cc(OC)c(NS(=O)(=O)c2c(C(=O)N3CCCCCC3)c(C)n(C)c2C)cc1Cl`, the survival is reported as 68% (inactive).
With `COc1ccc(OC)c(NC(=O)CSC2=Nc3ccccc3C3=NC(CCC(=O)NCc4ccco4)C(=O)N23)c1` (stereo not drawn) the survival was 78% (inactive).
`CN(c1ccccc1)S(=O)(=O)c1nnc(NC(=O)c2cccs2)s1` was tested, and the survival was 43% (inactive).
For `COc1ccc2nc(N(Cc3cccnc3)C(=O)c3ccco3)sc2c1`, the survival was 101% (inactive).
For `COc1ccc2sc(N3C(=O)C4CC=C(C)CC4C3=O)nc2c1` (stereo not drawn), the survival was 103% (inactive).
For `Cc1c(C(=O)Nc2ccc(F)c(C(F)(F)F)c2)sc2nc(-c3ccccc3)cn12`, the survival was 105% (inactive).
In the case of `CC(C)(C)C1CCc2nc(NC(=O)Cc3ccccc3)sc2C1` (stereo not drawn), the survival is reported as 19% (active).
With `CCCSc1nc2sc3c(c2c(=O)n1-c1ccccc1)CCC(C)C3` (stereo not drawn) the survival was 2% (active).
In the case of `CCc1nn2c(-c3ccco3)ccnc2c1-c1ccc(F)cc1`, the survival is reported as 81% (inactive).
